Screens deposited in PubChem BioAssay by The Scripps Research Institute Molecular Screening Center.
GALR2 antag – antagonists of human galanin receptor 2 (GALR2); GALR2-expressing cells, antagonist mode; AID 828; O43603; 0.39% of 140,000 active; inhibition, % at 4 µM; in the data active means inhibition above about 27%;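 further: cells stimulated with galanin 1-16 at roughly its EC80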
Target sequence (O43603 whole entry, looked up): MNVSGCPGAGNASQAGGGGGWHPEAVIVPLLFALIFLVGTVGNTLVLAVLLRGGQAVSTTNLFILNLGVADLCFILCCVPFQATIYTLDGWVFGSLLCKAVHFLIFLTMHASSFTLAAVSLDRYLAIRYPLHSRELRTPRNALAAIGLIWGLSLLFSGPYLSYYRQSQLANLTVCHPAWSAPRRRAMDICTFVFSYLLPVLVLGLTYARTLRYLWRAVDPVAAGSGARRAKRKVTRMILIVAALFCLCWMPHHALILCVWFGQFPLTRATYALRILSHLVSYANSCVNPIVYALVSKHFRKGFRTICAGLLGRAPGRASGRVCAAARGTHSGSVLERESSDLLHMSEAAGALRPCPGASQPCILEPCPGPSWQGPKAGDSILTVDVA
S1P2 ag – agonists of human S1P2 receptor; activation, % at 4.5 µM; 0.46% of 97,000 active; S1P2-expressing cell line, agonist reporter read-out; O95136; in the data active means activation above about 16%
GALR2 agonist – activates the human galanin receptor 2 | O43603 | GALR2-expressing cells, agonist activation read-out | activation, % (concentration not given with the values) | 0.48% of 140,000 active | AID 803; in the data active means activation above about 5%, passing the limit was not always enough
S1P2 antag – S1P2 (human) receptor antagonism | inhibition, % at 5 µM | cell-based S1P2 antagonist assay, inhibition at 5 uM | 0.21% of 97,000 active; in the data active means inhibition above about 45%;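 further: CRE beta-lactamase reporter cells expressing human S1P2 stimulated with S1P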
GALR2 agon conf – confirmation of human galanin receptor 2 (GALR2) agonists | 10% of 460 active | activation, % at 5.6 µM | GALR2-expressing cells, agonist activation | shares compounds with GALR2 agonist; in the data active means activation above about 8.4%
BLA act counter – counter-screen for GALR2 agonists: beta-lactamase reporter activators; CHO NFAT-bla reporter, beta-lactamase FRET activation; AID 865; activation, % at 5.6 µM; shares compounds with GALR2 agonist; 10% of 460 active;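 active means activation above the screen-wide mean activation plus 3 SD, cut at about 8% in these data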
Numbers stand for hits. A selection: hits, their analogues and other compounds. The true share with any hit is near 1.2%.

Results for N#Cc1c(NC(=O)c2ccccc2Cl)n(Cc2ccccc2)c2nc3ccccc3nc12 ?
GALR2 antag: inactive; GALR2 agonist: 8.2; GALR2 agon conf: inactive; BLA act counter: inactive

How did CC(=O)CCn1c(=O)n(CCC(C)=O)c(=O)n(CCC(C)=O)c1=O do in these assays?
GALR2 antag: inactive; S1P2 ag: inactive; GALR2 agonist: 36; S1P2 antag: inactive; GALR2 agon conf: inactive; BLA act counter: inactive

How did CCN(CC)S(=O)(=O)c1ccc(-c2nnc(SCC(C)=O)o2)cc1 do in these assays?
GALR2 antag: inactive; S1P2 ag: inactive; GALR2 agonist: inactive; S1P2 antag: inactive; GALR2 agon conf: inactive; BLA act counter: inactive

Results for CCOc1cc(NC(=O)C2CCCCC2)c(OCC)cc1NC(=O)c1ccco1 ?
GALR2 antag: inactive; S1P2 ag: inactive; GALR2 agonist: 32; S1P2 antag: inactive; GALR2 agon conf: inactive; BLA act counter: inactive

What do the screens show for `CCc1cc2c(CN3CCN(C)CC3)cc(=O)oc2cc1O`?
GALR2 antag: inactive; S1P2 ag: inactive; GALR2 agonist: inactive; S1P2 antag: inactive

How did COc1ccc(-c2cnnn2-c2ccc(NC(=O)c3ccco3)cc2)cc1OC do in these assays?
GALR2 antag: inactive; S1P2 ag: inactive; GALR2 agonist: 20; S1P2 antag: inactive; GALR2 agon conf: inactive; BLA act counter: inactive

Results for O=C(CCC1CCCCC1)NNC(=O)c1cnccn1 ?
GALR2 antag: inactive; GALR2 agonist: inactive

How did CC(C)N1C(=O)S/C(=C/c2ccc3c(c2)n(C)c(=O)n3C)C1=O do in these assays?
GALR2 antag: inactive; S1P2 ag: inactive; GALR2 agonist: 97; S1P2 antag: inactive; GALR2 agon conf: inactive; BLA act counter: inactive

What do the screens show for `COC(=O)/C(=C/Nc1ccc(O)cc1)[N+](=O)[O-]`?
GALR2 antag: inactive; S1P2 ag: inactive; GALR2 agonist: inactive; S1P2 antag: inactive; GALR2 agon conf: inactive; BLA act counter: inactive

What do the screens show for `Oc1ccccc1/C=N/Nc1ccnc(SCc2ccccc2)n1`?
GALR2 antag: inactive; GALR2 agonist: 23; GALR2 agon conf: inactive; BLA act counter: inactive

Results for CCCCCCN1C(=O)C(O)=C(C(C)=O)C1c1ccc(Cl)cc1 (configuration not stated) ?
GALR2 antag: inactive; GALR2 agonist: inactive

Results for Cc1cccc(N/N=C(\C(N)=O)C2=NC(C)(C)Cc3ccccc32)c1 ?
GALR2 antag: inactive; GALR2 agonist: inactive

What do the screens show for `O=C(CSc1ccccc1)Nc1ccc(-c2nc3ccccc3[nH]2)cc1`?
GALR2 antag: inactive; GALR2 agonist: inactive

Results for S=C1NCCc2ccc(Cl)cc2C1c1ccccc1 (configuration not stated) ?
GALR2 antag: inactive; S1P2 ag: inactive; GALR2 agonist: inactive; S1P2 antag: inactive

Results for CC(=O)c1ccc(NC(=O)c2cccs2)cc1 ?
GALR2 antag: inactive; S1P2 ag: inactive; GALR2 agonist: inactive; S1P2 antag: inactive

How did C=CCOc1ccc(C2/C(=C(\O)c3ccc(F)cc3)C(=O)C(=O)N2CCCN(C)C)cc1 (configuration not stated) do in these assays?
GALR2 antag: inactive; S1P2 ag: inactive; GALR2 agonist: 8.3; S1P2 antag: inactive; GALR2 agon conf: inactive; BLA act counter: inactive

Results for CC(=O)CSc1nnc(-c2cnccn2)n1-c1ccccc1 ?
GALR2 antag: inactive; S1P2 ag: inactive; GALR2 agonist: inactive; S1P2 antag: inactive

How did COc1ccccc1[C@@H]1C(c2cccc(Cl)c2)=NN(c2ccccc2)[C@H]1C(=O)N1CCOC1=O do in these assays?
GALR2 antag: inactive; GALR2 agonist: 29.9; GALR2 agon conf: 12.5; BLA act counter: 22.4

Results for CCOc1ncccc1C(=O)OCC(=O)Nc1ccc(-c2nc3ccc(C)cc3s2)cc1 ?
GALR2 antag: inactive; GALR2 agonist: 11; GALR2 agon conf: inactive; BLA act counter: inactive

How did CCCSc1ncc(Cl)c(C(=O)Nc2ccc(S(=O)(=O)N3CC(C)OC(C)C3)cc2)n1 (configuration not stated) do in these assays?
GALR2 antag: inactive; S1P2 ag: inactive; GALR2 agonist: inactive; S1P2 antag: inactive

Results for CCCC(=O)c1ccc(N2CCN(C(=O)OCC)CC2)c(F)c1 ?
GALR2 antag: inactive; S1P2 ag: inactive; GALR2 agonist: 30; S1P2 antag: inactive; GALR2 agon conf: inactive; BLA act counter: inactive

How did CC1(C)CCCN(C(=O)c2coc(=O)c(Br)c2)C1 do in these assays?
GALR2 antag: inactive; S1P2 ag: inactive; GALR2 agonist: inactive; S1P2 antag: inactive
